Compounds with a hit are over-represented: about 3.7% of the library has one in this group of screens.
TIM10 inh: growth inhibitors of TIM10 yeast strain | 1.4% of 330,000 active | inhibition, % at 10 µM | S. cerevisiae TIM10 strain growth, BacTiter-Glo luminescence, 24 h | AID 463195;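 active = inhibition of 40% or more at the single tested concentration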;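 also: wild-type TIM10 isogenic control strain grown at permissive 25 °C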
V-ATPase pHluor: yeast V-ATPase proton transport regulation by pHLuorin. S. cerevisiae, pHLuorin cytosolic pH fluorescence. response, % at 10 µM. 0.37% of 350,000 active. AID 504577; in the data active = response mostly above about 7.3%, no sharp cut-off; inactive = mostly below about 5.4%; also: actives read high
PfHsp90 yeast 2: reduces growth (ATP signal) of yeast expressing P. falciparum Hsp90. S. cerevisiae expressing PfHsp90, BacTiter-Glo ATP, 48 h; yeast lacking PDR1 and PDR3 efflux regulators. inhibition, % at 9.4 µM. 0.32% of 310,000 active;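 active = every replicate shows inhibition above about 80%, whatever the replicate mean, limit read from the data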;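 also: 0% = DMSO neutral controls and 100% = 20 µM radicicol positive controls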
tim10-1 inh: tim10-1 yeast growth inhibition. S. cerevisiae tim10-1 ts strain growth, BacTiter-Glo, 24 h. inhibition, % at 20 µM. 2.2% of 330,000 active;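 active = inhibition of at least 40%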;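 also: mutant grown at 25 °C; 0% = DMSO wells with yeast and 100% = wells holding no yeast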
tim23-1 inh: inhibits growth of tim23-1 mutant yeast; 1.3% of 330,000 active; inhibition, % at 20 µM; S. cerevisiae tim23-1 growth, BacTiter-Glo luminescence, 24 h;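 active = growth inhibition of the mutant yeast at or above 50%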;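 also: temperature-sensitive mutant grown at 25 °C; plate controls were DMSO-treated mutant yeast for no effect and medium wells lacking yeast for full effect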
tim23-1 conf: confirmation of tim23-1 mutant yeast growth inhibitors; 83% of 4,400 active; AID 463218; inhibition, % at 20 µM; shares compounds with tim23-1 inh; S. cerevisiae tim23-1 growth, BacTiter-Glo luminescence, 24 h;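 active = inhibition above about 39% in either of two replicate wells at 20 µM, limit read from the data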;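 also: temperature-sensitive tim23-1 mutant grown at 25 °C; 0% = DMSO wells with yeast and 100% = medium wells without yeast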
The depositor's hits bear a star; / = no result given.

SMILES	TIM10 inh	V-ATPase pHluor	PfHsp90 yeast 2	tim10-1 inh	tim23-1 inh	tim23-1 conf
O=C(NCCN1CCOCC1)c1cccc(S(=O)(=O)N(Cc2ccccc2)c2ccccc2)c1	15	0	9	13	11	/
O=S1(=O)CCC(N=Cc2cc(Br)ccc2O)C1 (stereo not given)	30	3	2	31	56*	43*
CCOc1cc(/C=N/Nc2nc3ccccc3[nH]2)cc(Br)c1OCC(=O)N(C)C	16	-1	/	7	-4	/
COc1ccc(OC)c(N/C(=N/C(=S)Nc2ccccc2)Nc2nc(C)cc(C)n2)c1	5	-1	/	17	3	/
COCC(=O)N1CCC(Oc2ccc(C(=O)NCc3cc(C(C)C)no3)cc2)CC1	12	1	3	12	15	/
COC(=O)c1cc2ccccc2c(-c2c(O)ccc3ccccc23)c1O	34	1	-59	-4	69*	-30
O=C(N/N=C/c1ccc2cccnc2c1)c1ccco1	27	2	-13	19	59*	64*
CCS(=O)(=O)c1ncc(Cl)c(C(=O)Nc2ccccc2OC)n1	-14	1	-8	-5	18	/
Nc1nc(-c2ccc(Oc3ccccc3)cc2)cs1	7	4	-108	11	57*	48*
CN1C(=O)S/C(=C/c2cccnc2)C1=O	6	3	-74	26	21	/
COc1cc(OC)c(/C=N/NC(=O)COc2cccc3cccnc23)c(OC)c1	-13	1	-4	13	14	/
CC(C)CN1C(=O)c2ccc(NC(=O)c3ccco3)cc2C1=O	31	-1	18	10	52*	53*
CC(C)(C)c1ccc(/C=C(\C#N)C(=O)Nc2ccccn2)cc1	38	-1	14	29	55*	61*
CCOc1ccc(-n2c(C)nc3c(cnn3-c3ccc(Cl)cc3)c2=O)cc1	/	-4	-13	/	/	/
O=C(/C=C/c1c(F)cccc1Cl)N1CCc2ccccc2C1	12	-1	-96	20	59*	59*
C=CCC[C@H](Cc1ccc(F)cc1)C(=O)OC[C@@H](Cc1c[nH]c2ccccc12)NC(=O)[C@H](CC=C)CC(=O)N(CCO)Cc1ccccc1	1	2	16	2	0	/
CCOC(=O)c1cn(-c2ccccc2)nc1-c1ccncc1	35	1	-57	38	51*	46*
NC(=O)C1CN(C(=O)c2cccc(S(=O)(=O)N3CCc4ccccc43)c2)c2ccccc2O1 (stereo not given)	7	-1	/	1	-4	/
COc1ccc(C(C[N+](=O)[O-])c2c(-c3ccccc3)cc3ccccn23)cc1 (stereo not given)	38	3	/	40	63*	78*
CCOc1ccc(OCCC(=O)OCC(=O)NC2CCCCC2)cc1	5	-1	-3	-4	22	/
Cc1ccc(-c2nc3n(n2)Cc2ccccc2-3)cc1	20	2	10	14	54*	50*
N#CCSc1nc2c(cc1C#N)CCCCCC2	-23	-8	-4	28	28	/
CCC(C)C(=O)Nc1nc2ccc(OC)cc2s1 (stereo not given)	27	-1	-15	32	52*	51*
Cn1c(CC(=O)Nc2ccccc2F)nnc1SCC(=O)Nc1nccs1	1	4	9	-27	-3	/
COc1cc(/C=C(\C#N)C(=O)NCC2CCCO2)c([N+](=O)[O-])cc1OC (stereo not given)	22	-7	-15	34	34	/
SMILES	TIM10 inh	V-ATPase pHluor	PfHsp90 yeast 2	tim10-1 inh	tim23-1 inh	tim23-1 conf
O=C(COC(=O)CCC(=O)c1ccc(F)cc1)NCc1ccccc1Cl	5	-1	11	10	29	/
O=C1NC(=O)c2cc([N+](=O)[O-])cc3cccc1c23	-17	-7	-9	3	62*	49*
COc1cc(/C=C/[N+](=O)[O-])ccc1OC(=O)/C=C/c1ccc(F)cc1	26	2	-18	35	55*	51*
CCCCSC1=C(C#N)C(c2ccccc2C)CC(=O)N1 (stereo not given)	6	2	13	25	51*	52*
COc1ccc(N(CC(=O)Nc2ccc(C)cc2)S(=O)(=O)c2c(C)noc2C)cc1	-2	1	-10	15	19	/
CC(C)c1nc(NCCO)c(C#N)c2c1CCCC2	30	-1	-9	37	54*	39*
O=C1NC(=O)/C(=C/c2cccc([N+](=O)[O-])c2)N1	-7	-2	2	13	-8	/
COc1ccc(C2CC(=O)Oc3cc(C)c(Cl)cc32)cc1 (stereo not given)	9	-1	6	26	53*	40*

Screening data (PubChem BioAssay)
